The nature of assay [1]: APR_HepG2_NuclearSize_72hr: Apredica 72-hour HepG2 Assay for Nuclear Size (AID 2282925). Conditions: high-content imaging, actives raise or lower the signal. The essentials:
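Nuclear size was read by high-content imaging of Hoechst 33342 stain after formaldehyde fixation. Compounds ran 72 h on HepG2 at 0.39 to 200 uM, with final DMSO 0.5% v/v. Curves fitted both directions relative to DMSO control.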

Assay [2] is described as follows: ATG_CRE_CIS: Attagene CIS-FACTORIAL HepG2 Assay for human cAMP Responsive Element (CRE) binding protein 3 (AID 2282926). Conditions: HepG2 CRE cis-reporter, Attagene multiplexed mRNA; actives raise or lower the signal. The procedure, abridged:
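Liver-derived HepG2, transfected with a CRE-containing reporter panel, exposed 24 h; transcript levels sized and quantified by capillary electrophoresis of labelled amplicons; signal changes either way referenced to vehicle.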

Assay [3] concerns the target CCAAT/enhancer-binding protein beta (Homo sapiens) (UniProt P17676). Kind of assay: ATG_C_EBP_CIS: Attagene CIS-FACTORIAL HepG2 Assay for human CCAAT/Enhancer Binding Protein (C/EBP) beta (AID 2282927). The conditions noted are these: HepG2 Attagene cis-factorial transcription factor reporter; actives raise or lower the signal. The procedure, abridged: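 Endogenous C/EBPb-driven reporter transcripts measured in transfected human HepG2 cells at 24 h via RT-PCR and capillary electrophoresis of labelled fragments. Activity fitted in both directions relative to DMSO baseline.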

Assay [4] in a line: ATG_CMV_CIS: Attagene CIS-FACTORIAL HepG2 Assay for human CMV (Internal Marker) (AID 2282928).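 Also: endpoint acts as a background internal control marker rather than a target.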 Conditions: HepG2 CMV promoter reporter, transcription factor profiling; actives raise or lower the signal. The procedure, abridged: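 24 h chemical treatment, HepG2 with transient multi-reporter transfection; RNA → oligo(dT) RT → PCR → 6-FAM extension → HpaI digest → CE fluorescence. Bidirectional fit, DMSO negative control.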

A short description of assay [5]: ATG_DR4_LXR_CIS: Attagene CIS-FACTORIAL HepG2 Assay for human Liver X Receptor (LXR), DR4 submotif (AID 2282929). Conditions: HepG2 Attagene DR4 cis-reporter, mRNA transcription; actives raise or lower the signal. The essentials:
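HepG2 cells were transiently transfected with multiple cis-regulated reporter units and dosed for 24 hours. The DR4 reporter mRNA was quantified by RT-PCR, 6-FAM labelling and capillary electrophoresis. Bidirectional fits used DMSO as baseline.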

The target in assay [6] is Aryl hydrocarbon receptor (Homo sapiens) (UniProt P35869). Briefly: ATG_Ahr_CIS: Attagene CIS-FACTORIAL HepG2 Assay for human Aryl Hydrocarbon Receptor (Ahr) (AID 2282930). The conditions noted are these: HepG2 AhR cis-factorial reporter transcription; actives raise or lower the signal. The procedure, abridged: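 Reporter mRNA levels, quantified by RT-PCR and fluorescent capillary electrophoresis, reflect endogenous AhR transcriptional activity in HepG2 cells carrying transfected cis-promoter reporter constructs. Readout at 24 h post-dose; gain or loss fitted against DMSO baseline.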
Sequence of Aryl hydrocarbon receptor (Homo sapiens) (P35869 whole entry, looked up): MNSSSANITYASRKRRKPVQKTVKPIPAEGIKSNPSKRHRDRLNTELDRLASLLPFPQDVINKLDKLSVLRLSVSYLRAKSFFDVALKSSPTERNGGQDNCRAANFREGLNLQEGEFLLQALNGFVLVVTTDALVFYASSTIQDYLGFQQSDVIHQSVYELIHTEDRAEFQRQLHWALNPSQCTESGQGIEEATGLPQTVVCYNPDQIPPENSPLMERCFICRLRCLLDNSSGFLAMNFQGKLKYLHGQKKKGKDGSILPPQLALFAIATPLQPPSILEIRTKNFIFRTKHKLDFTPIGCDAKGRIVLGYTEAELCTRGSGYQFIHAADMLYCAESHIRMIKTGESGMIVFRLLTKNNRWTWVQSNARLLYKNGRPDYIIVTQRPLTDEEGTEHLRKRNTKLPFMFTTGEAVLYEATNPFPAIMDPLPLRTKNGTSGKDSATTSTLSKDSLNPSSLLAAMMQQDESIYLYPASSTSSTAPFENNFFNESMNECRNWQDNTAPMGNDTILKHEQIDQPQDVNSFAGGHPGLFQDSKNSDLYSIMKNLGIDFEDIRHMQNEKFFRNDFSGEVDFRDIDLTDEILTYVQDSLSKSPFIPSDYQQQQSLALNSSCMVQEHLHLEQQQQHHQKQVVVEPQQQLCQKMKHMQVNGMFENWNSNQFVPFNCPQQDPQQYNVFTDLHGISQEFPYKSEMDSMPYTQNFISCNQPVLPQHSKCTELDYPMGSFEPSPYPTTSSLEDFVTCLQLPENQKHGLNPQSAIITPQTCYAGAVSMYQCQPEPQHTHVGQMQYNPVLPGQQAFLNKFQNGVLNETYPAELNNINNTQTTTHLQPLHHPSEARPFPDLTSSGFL

Assay [7] can be described thus: ATG_AP_1_CIS: Attagene CIS-FACTORIAL HepG2 Assay for human Activator Protein 1 (AP-1) (AID 2282931). Conditions: HepG2 Attagene cis-factorial AP-1 reporter mRNA; actives raise or lower the signal. The essentials:
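HepG2 cells transiently transfected with cis-element-driven reporter transcription units, dosed for 24 hours. Reporter mRNA measured by RT-PCR, 6-FAM labelling, HpaI digestion and capillary electrophoresis. Bidirectional fitting against DMSO baseline.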

The nature of assay [8]: ATG_AP_2_CIS: Attagene CIS-FACTORIAL HepG2 Assay for human Activator Protein 2 (AP-2) (AID 2282932). Conditions: HepG2 AP-2 cis-reporter, Attagene transcription factor profiling; actives raise or lower the signal. The essentials: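 Endogenous transcription factor activity is reported through transfected multiplex reporter constructs in HepG2, after 24 h of compound exposure. Transcripts were quantified by RT-PCR and capillary electrophoresis of fluorescent fragments. Bidirectional fit against DMSO.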

The nature of assay [9]: ATG_BRE_CIS: Attagene CIS-FACTORIAL HepG2 Assay for human Bone Morphogenetic Protein (BMP) Response Element (BRE) (AID 2282933). The conditions noted are these: HepG2 BMP response element reporter, Attagene transcription factor profiling; actives raise or lower the signal. The essentials: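 Endogenous transcription factor activity at a BMP response element was monitored in transfected HepG2 cells 24 h after dosing. Fluorescent RT-PCR products were resolved by capillary electrophoresis, and activity was fitted in both directions versus DMSO.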

The target of assay [10] is Transcription factor E2F1 (Homo sapiens) (UniProt Q01094). Kind of assay: ATG_E2F_CIS: Attagene CIS-FACTORIAL HepG2 Assay for human E2F Transcription Factor 1 (AID 2282935). Conditions: HepG2 Attagene cis-reporter, E2F reporter RNA transcripts; actives raise or lower the signal. The procedure, abridged: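 Gain or loss of reporter transcript, fitted against DMSO, reflects E2F1-driven transcription. Transiently transfected HepG2 dosed 24 h before RNA isolation. Quantified by fluorescent RT-PCR products separated by capillary electrophoresis.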
Sequence of Transcription factor E2F1 (Homo sapiens) (Q01094 whole entry, looked up): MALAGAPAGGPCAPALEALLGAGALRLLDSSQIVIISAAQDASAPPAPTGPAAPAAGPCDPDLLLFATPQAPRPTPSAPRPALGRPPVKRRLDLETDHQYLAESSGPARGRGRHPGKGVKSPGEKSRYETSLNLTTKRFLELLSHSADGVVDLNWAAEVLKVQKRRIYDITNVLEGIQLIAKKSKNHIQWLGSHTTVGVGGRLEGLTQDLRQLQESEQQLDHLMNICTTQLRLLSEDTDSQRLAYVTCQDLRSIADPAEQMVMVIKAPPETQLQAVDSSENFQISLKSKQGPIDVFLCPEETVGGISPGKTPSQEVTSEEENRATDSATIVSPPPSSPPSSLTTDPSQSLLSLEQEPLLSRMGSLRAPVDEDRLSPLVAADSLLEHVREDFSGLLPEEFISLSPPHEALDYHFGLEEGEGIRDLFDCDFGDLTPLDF

Assay [11] can be described thus: ATG_E_Box_CIS: Attagene CIS-FACTORIAL HepG2 Assay for human Enhancer Box (E-box) (AID 2282936). The conditions noted are these: HepG2 E-box cis-reporter transcription, actives raise or lower the signal. The procedure, abridged:
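E-box-driven reporter transcripts measured in transiently transfected HepG2 after 24 h exposure: RNA reverse-transcribed, PCR-amplified, fluorescently labelled, digested and resolved by capillary electrophoresis. Gain or loss relative to DMSO.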

A short description of assay [12]: ATG_M_61_CIS: Attagene CIS-FACTORIAL HepG2 Assay for M61 Transcription Factor (Internal Marker) (AID 2282937). The conditions noted are these: HepG2 Attagene CIS-FACTORIAL M61 internal marker reporter; actives raise or lower the signal. The essentials: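 HepG2 cells transiently transfected with multiplexed cis-promoter reporter units reporting endogenous transcription factor activity, measured 24 h after dosing. Reporter mRNA quantified by RT-PCR and capillary electrophoresis; bidirectional fit against DMSO baseline.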

A short description of assay [13]: ATG_EGR_CIS: Attagene CIS-FACTORIAL HepG2 Assay for human Early Growth Response 1 (EGR1) (AID 2282938). The conditions noted are these: HepG2 Attagene CIS-FACTORIAL EGR reporter mRNA; actives raise or lower the signal. The procedure, abridged: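 HepG2 cells transiently transfected with cis-element-driven multiplexed reporter units, dosed for 24 h. EGR1-element reporter mRNA quantified by RT-PCR, 6-FAM labelling, HpaI digestion and capillary electrophoresis; bidirectional fit versus DMSO.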

Assay [14] is described as follows: ATG_M_19_CIS: Attagene CIS-FACTORIAL HepG2 Assay for M19 Transcription Factor (Internal Marker) (AID 2282939). Conditions: HepG2 Attagene CIS-FACTORIAL M19 internal marker reporter; actives raise or lower the signal. The procedure, abridged:
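Background-control endpoint from a multiplexed HepG2 reporter panel. Cells carrying cis-regulated reporter constructs are treated 24 h, then reporter transcripts are amplified, fluorescently labelled and sized by capillary electrophoresis. DMSO defines baseline.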

The nature of assay [15]: ATG_ERE_CIS: Attagene CIS-FACTORIAL HepG2 Assay for Estrogen Response Element (ERE) (AID 2282940). The conditions noted are these: HepG2 ERE cis-reporter, Attagene RNA transcript; actives raise or lower the signal. The procedure, abridged:
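Cells used were human hepatoma HepG2, transfected with multiple reporter transcription units under cis-regulatory promoters. Reporter mRNA, read 24 h post-dosing via fluorescent RT-PCR products on capillary electrophoresis, was fitted bidirectionally relative to DMSO.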

Assay [16] in a line: ATG_Ets_CIS: Attagene CIS-FACTORIAL HepG2 Assay for human Erythroblast Transformation Specific (ETS) (AID 2282941). Conditions: HepG2 ETS cis-reporter transcription, actives raise or lower the signal. The essentials:
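Cis-regulated reporter mRNA induction in HepG2 (transient transfection), 24 h exposure, RT-PCR plus capillary electrophoresis detection; DMSO serves as negative control and baseline.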

For assay [17], the target named is Hepatocyte nuclear factor 3-beta (Homo sapiens) (UniProt Q9Y261). Briefly: ATG_FoxA2_CIS: Attagene CIS-FACTORIAL HepG2 Assay for human Forkhead box A2 (FOXA2) (AID 2282942). The conditions noted are these: HepG2 cis-reporter transcription factor activity, 24 h; actives raise or lower the signal. The procedure, abridged:
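HepG2 transiently transfected with a multiplexed cis-promoter reporter library read endogenous FOXA2 activity. After 24 h compound exposure, reporter mRNA was quantified by RT-PCR, HpaI digestion and capillary electrophoresis. Bidirectional fit against DMSO.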

A short description of assay [18]: ATG_FoxO_CIS: Attagene CIS-FACTORIAL HepG2 Assay for human Forkhead box O (FoxO) (AID 2282943). Conditions: HepG2 Attagene cis-reporter, FoxO element, mRNA; actives raise or lower the signal. The procedure, abridged: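 Endogenous transcription factor activity read from multiplexed cis-promoter reporter transcripts in transiently transfected HepG2, 24 h after dosing. Reporter RNA measured via RT-PCR plus capillary electrophoresis of FAM-labeled products; gain or loss relative to DMSO.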

Assay [19] is described as follows: ATG_GATA_CIS: Attagene CIS-FACTORIAL HepG2 Assay for human GATA Binding Protein (AID 2282944). The conditions noted are these: HepG2 GATA cis-element reporter, Attagene multiplex mRNA; actives raise or lower the signal. The essentials:
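Endogenous transcription factor activity was captured through cis-promoter-driven reporters in transfected HepG2 cells. After 24 h exposure, reporter transcripts were quantified by RT-PCR with fluorescent capillary electrophoresis, and responses fitted both directions against DMSO.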

For assay [20], the target named is Retinoic acid receptor alpha (Homo sapiens) (UniProt P10276). Briefly: ATG_DR5_RAR_CIS: Attagene CIS-FACTORIAL HepG2 Assay for human Retinoic Acid Receptor Alpha (RARE), DR5 submotif (AID 2282934). Conditions: HepG2 Attagene cis-factorial RARE DR5 reporter, mRNA; actives raise or lower the signal. The essentials:
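Reporter transcripts from a DR5-regulated unit, measured via RT-PCR plus capillary electrophoresis, reflect endogenous RAR activity in transiently transfected human HepG2 liver cells. Exposure lasted 24 h; gain or loss of signal scored against DMSO.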

Active and inactive are the calls of the source. The calls were made as follows: active = hit-call score of the fitted dose curve at least 0.9, where 1 is the maximum; inactive = score below 0.9.

Sequence of CCAAT/enhancer-binding protein beta (Homo sapiens) (P17676 whole entry, looked up, the tested form may be a part): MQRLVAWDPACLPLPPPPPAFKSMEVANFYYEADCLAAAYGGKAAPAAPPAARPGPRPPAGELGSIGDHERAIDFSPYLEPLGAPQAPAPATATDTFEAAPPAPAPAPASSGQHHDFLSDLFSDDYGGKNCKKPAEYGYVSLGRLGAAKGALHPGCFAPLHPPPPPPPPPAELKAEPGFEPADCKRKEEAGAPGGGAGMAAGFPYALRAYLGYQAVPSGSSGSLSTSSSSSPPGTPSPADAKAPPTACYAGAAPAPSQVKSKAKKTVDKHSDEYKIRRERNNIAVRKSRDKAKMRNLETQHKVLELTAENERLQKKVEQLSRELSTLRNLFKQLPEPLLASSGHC
Sequence of Hepatocyte nuclear factor 3-beta (Homo sapiens) (Q9Y261 whole entry, looked up): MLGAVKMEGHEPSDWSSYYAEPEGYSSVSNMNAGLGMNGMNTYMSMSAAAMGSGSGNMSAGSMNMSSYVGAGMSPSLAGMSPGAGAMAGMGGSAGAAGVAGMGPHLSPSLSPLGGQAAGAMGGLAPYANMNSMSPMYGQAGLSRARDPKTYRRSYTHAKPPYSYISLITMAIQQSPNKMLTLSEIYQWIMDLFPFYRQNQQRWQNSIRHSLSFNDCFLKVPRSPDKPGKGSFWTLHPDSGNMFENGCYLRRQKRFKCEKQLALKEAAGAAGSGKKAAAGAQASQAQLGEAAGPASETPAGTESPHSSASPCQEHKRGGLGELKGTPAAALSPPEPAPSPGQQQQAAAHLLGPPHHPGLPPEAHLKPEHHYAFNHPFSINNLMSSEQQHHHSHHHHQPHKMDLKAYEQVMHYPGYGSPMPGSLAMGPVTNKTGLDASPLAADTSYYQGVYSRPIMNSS
Sequence of Retinoic acid receptor alpha (Homo sapiens) (P10276 whole entry, looked up): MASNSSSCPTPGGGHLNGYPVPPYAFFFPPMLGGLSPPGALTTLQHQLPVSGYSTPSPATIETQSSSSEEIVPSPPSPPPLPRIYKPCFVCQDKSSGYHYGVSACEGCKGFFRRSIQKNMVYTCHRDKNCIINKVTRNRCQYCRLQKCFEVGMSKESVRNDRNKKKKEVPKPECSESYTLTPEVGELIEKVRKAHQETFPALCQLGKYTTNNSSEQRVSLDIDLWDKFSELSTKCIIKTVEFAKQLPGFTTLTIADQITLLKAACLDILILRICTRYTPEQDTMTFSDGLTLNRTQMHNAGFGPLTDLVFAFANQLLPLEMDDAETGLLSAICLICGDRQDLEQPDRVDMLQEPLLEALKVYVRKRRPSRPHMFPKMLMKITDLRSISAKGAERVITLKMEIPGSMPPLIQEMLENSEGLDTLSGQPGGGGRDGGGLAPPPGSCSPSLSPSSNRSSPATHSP

As to `FC(F)(F)C(F)(F)C(F)(F)C(F)(F)C(F)(F)C(F)(F)CCI`, the result in assay [1], in [2], in assay [3], in assay [4], in assay [5] and in assay [7] was inactive. The outcome in assay [8], in assay [9], in assay [10], in assay [11], in assay [12] and in assay [13] was inactive. The molecule was called inactive in [14], in assay [15], in [16], in [17], in assay [18] and in assay [19]. In assay [6], the half-maximal activity concentration (AC50) (commonly the concentration giving half of the maximal activity seen) was 32.1 µM (active).

Regarding `COc1ccc(S(=O)(=O)N2C(=O)[C@@](c3ccccc3OC)(N3C[C@H](O)C[C@H]3C(=O)N(C)C)c3cc(Cl)ccc32)c(OC)c1`, the AC50 in assay [1] is 130 µM (active); in assay [2], 87.9 µM (active); in assay [5], 26.1 µM (active); in assay [6] it was 29.9 µM (active); in assay [7], 27.6 µM (active); in assay [9], 55.5 µM (active). The results for the AC50 in assay [13], in [16] and in assay [17] were 36.7 µM (active), 83.5 µM (active) and 132 µM (active), respectively. Moreover, the outcome in assay [3], in assay [4], in assay [8], in [10], in [11] and in assay [12] was inactive. The outcome in [14], in assay [15], in assay [18] and in [19] was inactive.

For `COc1cc(C=O)ccc1O`, the molecule was called inactive in [1], in assay [2], in [3], in assay [4], in assay [5] and in assay [7]. The result in assay [8], in [9], in [10], in assay [11], in assay [12] and in assay [13] was inactive. Further, the molecule was classed as inactive in assay [14], in assay [15], in [16], in [17], in assay [18] and in [19]. Moreover, the AC50 in assay [6] is 80.8 µM (active).

With `Oc1ccc2ccccc2c1N=Nc1ccccc1`, the outcome in assay [1], in assay [2], in assay [3], in assay [4], in assay [5] and in assay [7] was inactive. The result in [8], in [9], in assay [20], in assay [10], in assay [11] and in assay [12] was inactive. Further, the outcome in [13], in assay [14], in assay [16], in assay [18] and in assay [19] was inactive. Also, the AC50 is 0.0105 µM (active) in [6], 4.52 µM (active) in [15] and 0.14 µM (active) in assay [17].
